This test is described as follows: Brca1-Bard1 BiLC signal decrease – luminescence, single concentration, counter-screen for Mdm2/MdmX interaction inhibitor project, confirmation (AID 504668). To be noted: Brca1/Bard1 bimolecular luciferase complementation counterscreen, at 8 µM, active compounds read high.

Calls of active or inactive are those of the source. The rule behind the calls is not given here.

One may read the inhibition as the percentage by which the read-out fell short of the control. With `COc1cc2c(ccc3cc(OC)c(OC)c(O)c32)cc1O`, the inhibition was 31.4% (active).
To `Cc1ccc(N=c2c([N+](=O)[O-])nn(-c3ccc4c(c3)OCCO4)n2O)cc1F` belongs 23.7% (active).
As to `O=C(CCl)N1CCN2C(=O)c3ccccc3C12c1ccc(Cl)cc1` (stereo not given), the inhibition is 28.5% (active).
Regarding `C/C(=N\NC(=O)c1nnn(-c2nonc2N)c1CN(C)c1ccccc1)c1ccccc1O`, the inhibition is 30.5% (active).
`O=C(N/N=C/c1ccccc1O)c1cccc(C(F)(F)F)c1`: the inhibition was 35.8% (active).
For `COc1cccc(Nc2nc(NCCO)c3ccccc3n2)c1`, the inhibition is 27.7% (active).
For the compound `Cc1ccc(NC(=O)c2cc3ccccc3oc2=O)cc1S(=O)(=O)N(C)C`, the inhibition was 25.9% (active).
Regarding `CC(NC(=O)CN(c1cccc(C(F)(F)F)c1)S(=O)(=O)c1ccc(Cl)c([N+](=O)[O-])c1)c1ccccc1` (stereo not given), the inhibition is 35.1% (active).
Regarding `Cc1ccc(/C=C2\SC(=S)N(CCCC(=O)N3CCOCC3)C2=O)cc1`, the inhibition was 30.5% (active).
To `CCOc1ccccc1CNC(=O)C1CCCN(c2nnc(C)c3c(C)n(-c4ccccc4)nc23)C1` (stereo not given) belongs 33.6% (active); to `CC(Oc1ccc(F)cc1)C(=O)Nc1nc(-c2ccccn2)cs1` (stereo not given), 35.6% (active).
On to `O=C(/C(N=Nc1cccc([N+](=O)[O-])c1)=C(/O)c1ccc(Br)cc1)C(F)(F)F`, for which the inhibition was 24.9% (active).
In the case of `Cc1cc(SCC(=O)N/N=C/c2ccc(O)cc2O)nc2ccccc12`, the inhibition was 32.4% (active).
The value for `O=C(CCCN1C(=O)/C(=C\c2ccccc2)SC1=S)Nc1ccc(O)cc1` was 33.2% (active).
In the case of `O=C1/C(=C/c2ccc(F)cc2)SC(=S)N1CCCC(=O)N1CCCCC1CCO` (stereo not given), the inhibition was 23.7% (active).
